# Screening data as filed in PubChem BioAssay.
# HTT-AS act = activates huntingtin-antisense promoter activity; HEK293 HTT-AS promoter firefly luciferase reporter, 24 h; response scale: percent change from vehicle, -100% = no light; Potency, µM (highest dose often 57.5 µM), for the others: top-dose activity change, positive = activation, most hits filed as activators; 48,000 tested, 0.24% active; AID 1508624; also: potency is read from the fitted curve at half-maximal effect; nearly all actives have a fitted effect of over 55% in size
#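 Luminescence was read after Dual-Glo reagent and a 10 min room-temperature incubation. Values were normalized to vehicle (0% activity) and zero RLU (-100% activity). Reporter HEK293 cells had been exposed to compounds (up to 57.5 uM final) for 24 h.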
# S16 F2sN tox = cytotoxicity in S16 Pmp22-F2sN Schwann cells | S16 Pmp22-F2sN Schwann cells viability, CellTiter-Glo, 24 h | Potency, µM (highest dose often 57.5 µM), for the others: at the highest dose activity change, negative = cytotoxicity, hits mostly cytotoxic | 43,000 tested, 0.48% active; also: potency is read from the fitted curve at half-maximal effect; % is scaled to controls: 0 for no effect and ±100 for the full control effect; nearly all actives have a fitted effect of over 65% in size
#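 Viability was measured by CellTiter-Glo luminescence (15 min, room temperature). This followed 24 h at 37 °C of compound exposure (23 nL pin transfer) in S16 Pmp22-F2sN Schwann cells, 500-1,000 per well.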
# mTORC1 inh = mTORC1 pathway inhibition measured by phospho-rpS6; Tsc2-/- p53-/- MEF, phospho-rpS6 immunofluorescence/PI, 24 h; Potency, µM (doses to about 38.3 µM), for the others: at the top dose activity change, negative = inhibition, actives largely listed as inhibitors; 44,000 tested, 0.78% active; AID 493208;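 also: potency is read from the fitted curve at half-maximal effect; plate controls were DMSO for no effect and rapamycin for full effect; nearly all actives have a fitted effect of over 50% in size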
#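 Read-out: phospho-S6 Alexa-488 intensity over PI intensity per well, scored as % active cells using thresholds from rapamycin (7.5 nM) and DMSO controls. Tsc2-/-, p53-/- MEFs exposed to compound for 24 h; PI cell count recorded as viability.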
# HTT promoter inh = inhibits huntingtin promoter activity; HEK293 HTT promoter firefly luciferase reporter, 24 h; Potency, µM (doses to about 57.5 µM), without a hit: at the top dose activity change, negative = inhibition, usual class: inhibitors; 48,000 tested, 0.93% active; also: potency is read from the fitted curve at half-maximal effect; nearly all actives have a fitted effect of over 50% in size
#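 Firefly luciferase signal from promoter-reporter HEK293 cells was scaled between vehicle (0%) and zero RLU (-100%). Compounds were tested at final concentrations of up to 57.5 uM over 24 h at 37 degrees C. PTC124 at 50 uM final served as control inhibitor.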
# PMP22 txn = modulates PMP22 transcription in S16 Schwann cells | S16 Pmp22-F2sN Schwann cells, FLuc/NLuc coincidence luminescence, 24 h | Potency, µM (top dose mostly 57.5 µM), without a hit: top-dose activity change, negative = inhibition, actives largely listed as inhibitors | 43,000 tested, 2% active | AID 1508649; active = clear falling dose curves in both reporters; inconclusive = both reporters move, but less clearly or upward; inactive = either reporter flat; the % is the NLuc reporter signal; also: potency is read from the fitted curve at half-maximal effect; % is scaled to controls: 0 for no effect and ±100 for the full control effect
#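 Reporter cells (S16 Pmp22-F2sN, 500–1,000 per well) exposed to compounds for 24 h, 37C, 5% CO2; lysis with FLuc read after 10 min, then Stop&Glo and NLuc read after 10 min.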
# NLuc sat counter = counter-screen for PMP22 expression modulators: NanoLuc inhibition, saturating substrate; shares compounds with PMP22 txn; Secreted NLuc enzyme (filtered S16 cell medium), Nano-Glo luminescence; Potency, µM (doses to about 57.5 µM), without a hit: top-dose activity change, negative = inhibition, hits mostly inhibitors; 690 tested, 4% active; also: potency is read from the fitted curve at half-maximal effect; % is scaled to controls: 0 for no effect and ±100 for the full control effect
# NLuc Km ctr = NanoLuc inhibition at Km substrate, PMP22 artifact check; shares compounds with PMP22 txn; secreted NLuc enzyme, coelenterazine luminescence, Km conditions; Potency, µM (titrated, usually from 57.5 µM), without a hit: at the highest dose activity change, negative = inhibition, most hits filed as inhibitors; 690 tested, 5% active; also: potency is read from the fitted curve at half-maximal effect; % is scaled to controls: 0 for no effect and ±100 for the full control effect
# FLuc counter = firefly luciferase enzyme inhibition artifact for PMP22 screen. shares compounds with PMP22 txn. purified P. pyralis FLuc, luminescence, 10 min. Potency, µM (doses to about 57.5 µM), inactives show at the highest dose activity, negative = inhibition, usual class: inhibitors. 690 tested, under 10 active. AID 1508640; also: % of control where 0% means no effect
# Target sequence (P08659 whole entry, looked up): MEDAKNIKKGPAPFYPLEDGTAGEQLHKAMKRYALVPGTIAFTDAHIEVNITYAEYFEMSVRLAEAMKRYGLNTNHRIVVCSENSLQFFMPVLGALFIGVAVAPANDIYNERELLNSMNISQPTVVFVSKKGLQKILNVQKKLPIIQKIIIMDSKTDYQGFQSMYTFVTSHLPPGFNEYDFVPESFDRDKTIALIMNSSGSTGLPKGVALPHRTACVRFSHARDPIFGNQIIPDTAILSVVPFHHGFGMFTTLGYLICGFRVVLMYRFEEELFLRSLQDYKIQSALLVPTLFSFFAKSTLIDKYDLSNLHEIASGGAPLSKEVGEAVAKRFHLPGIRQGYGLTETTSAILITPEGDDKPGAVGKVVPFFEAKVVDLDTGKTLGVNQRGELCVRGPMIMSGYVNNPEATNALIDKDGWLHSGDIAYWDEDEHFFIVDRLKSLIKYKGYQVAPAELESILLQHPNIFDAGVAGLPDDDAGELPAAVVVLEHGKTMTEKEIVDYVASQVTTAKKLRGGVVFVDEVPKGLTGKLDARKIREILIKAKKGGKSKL
# S16 F2sN tox cnf = confirmation of cytotoxicity in S16 Pmp22-F2sN Schwann cells (luciferase reporters placed in the Pmp22 gene) | shares compounds with PMP22 txn | S16 Schwann cells viability, CellTiter-Glo ATP luminescence, 24 h | Potency, µM (titrated, usually from 57.5 µM), without a hit: at the highest dose activity change, negative = viability loss, hits mostly cytotoxic | 690 tested, 7% active; also: potency is read from the fitted curve at half-maximal effect; % is scaled to controls: 0 for no effect and ±100 for the full control effect
# PMP22 txn cnf = confirmation of modulators of PMP22 gene transcription in S16 cells. shares compounds with PMP22 txn. S16 Schwann cells Pmp22-F2sN, dual luciferase, 24 h. Potency, µM (series often up to 57.5 µM), inactives show top-dose activity change, negative = inhibition, hits mostly inhibitors. 690 tested, 22% active; active = clear falling dose curves in both reporters; inconclusive = both reporters move, but less clearly or upward; inactive = either reporter flat; the % is the FLuc reporter signal; also: potency is read from the fitted curve at half-maximal effect
# * hit, by the source's call; u = inconclusive; x = no result shown. A selection: hits, their analogues and other compounds. The true share with any hit is near 3.6%. Unless noted, calls follow the shape of the dose curve; as a rule, active = well fitted curve in the direction sought with a large enough effect; inconclusive = small, poorly fitted or top-dose-only effect, or another doubt; inactive = no such curve, though single readings can be large; an effect the other way counts as inactive or inconclusive.
SMILES,HTT-AS act,S16 F2sN tox,mTORC1 inh,HTT promoter inh,PMP22 txn,NLuc sat counter,NLuc Km ctr,FLuc counter,S16 F2sN tox cnf,PMP22 txn cnf
CCOc1ccccc1-c1noc(CSc2nnc(-c3ccccc3)n2-c2cccc(C)c2)n1,-25.0%,4.7%,-0.8%,u,u,x,x,x,x,x
CCCc1cc(N2CCN(c3ccc(OC)cc3)CC2)n2cnnc2n1,-22.9%,u,-9.7%,u,u,x,x,x,x,x
COc1ccc(CCNc2ncnc3onc(C)c23)c(OC)c1,-84.1%,u,0.7%,1.26µM*,4.01µM*,-17.5%,4.4%,-17.2%,u,3.96µM*
O=C(NCCSc1c[nH]c2ccccc12)c1ccc(Cl)cc1,-8.7%,-27.1%,-2.5%,-1.6%,-3.1%,x,x,x,x,x
CC(C)(O)c1cc2nc(-c3cnc(N)nc3)nc(N3CCOCC3)c2s1,-50.7%,x,x,u,x,x,x,x,x,x
COc1ccc(Nc2c3c(nc4ccc(NC(=O)c5cc(Cl)ccc5OC)cc24)CCCC3)cc1OC,-94.7%,u,0.3%,u,4.74µM*,-13.1%,-2.4%,12.1%,13.7µM*,9.68µM*
CCOc1ccc(CCNc2nc3ccccc3n3c(C)nnc23)cc1OCC,-16.5%,-2.7%,-7.7%,-11.1%,u,u,u,0.6%,0.3%,u
COc1ccc(N2CCN(c3c4c(nc5nncn35)CCC4)CC2)cc1,-52.3%,-25.6%,u,u,13.4µM*,u,0.0%,-7.6%,-8.3%,u
COc1ccc(Nc2cc(-c3cnc(N)nc3)nc(N3CCOCC3)n2)cn1,-34.3%,x,x,u,x,x,x,x,x,x
O=C(NCCSc1c[nH]c2ccccc12)c1ccccc1Cl,-16.1%,u,1.2%,-22.4%,u,u,u,-12.2%,1.2%,-24.6%
Cc1cccn2c(=O)c3cc(C#N)c(=O)n(-c4nnc(SCc5ccc(F)cc5)s4)c3nc12,-4.5%,u,-4.7%,-14.2%,10µM*,-6.9%,-1.5%,11.5%,8.3%,-28.4%
CCCN(C(=O)c1cc2c(=O)n(CC)c3ccccc3c2s1)c1ccccc1F,-0.9%,6.0%,2.5%,11.5%,7.61µM*,-19.2%,u,2.6%,-10.4%,u
CCCCCn1c(=N)n(CC(O)COc2cccc(C)c2)c2ccccc21 (stereo not drawn),-33.2%,u,3.69µM*,u,17.8µM*,-11.1%,4.4%,-3.5%,21.7µM*,16.3µM*
Cc1cc(CN2CCN(c3cccc(C)c3C)CC2)cs1,-12.2%,-12.7%,0.0%,-8.0%,-29.9%,x,x,x,x,x
Cc1ccc(Nc2ncnc3sc4c(c23)CCC(C)C4)cc1C (stereo not drawn),-3.1%,-1.8%,-16.5%,-5.3%,2.5%,x,x,x,x,x
CC1CCN(C(=O)CSc2nnc(NC(=O)Nc3ccccc3)s2)CC1,-33.3%,-24.2%,2.8%,u,18.9µM*,u,u,u,u,0.6%
CC(=O)Nc1ccc([C@H](C)C(=O)Nc2ncc(C(C)C)s2)cc1,-19.1%,x,x,u,x,x,x,x,x,x
Cc1cc(Nc2sc(C(=O)c3ccc(F)cc3)c(N)c2C(=O)Nc2ccc(F)cc2)ccc1Cl,-18.6%,u,-11.2%,u,6.31µM*,-19.4%,u,3.3%,u,6.11µM*
Cc1ccc(S(=O)(=O)C(CNS(=O)(=O)c2ccc(F)c(C(F)(F)F)c2)c2ccco2)cc1 (stereo not drawn),4.2%,u,u,-10.9%,14.2µM*,-1.0%,u,3.9%,-1.4%,-11.6%
CN(C)C(=O)[C@H](O)[C@H](Cc1ccccc1)NC(=O)c1cc2cc(Cl)ccc2[nH]1,-33.9%,x,x,u,x,x,x,x,x,x
CCn1c2ccccc2c2cc(CN3CCN(Cc4ccc(OC)c(OC)c4)CC3)ccc21,-31.7%,u,u,-20.1%,u,x,x,x,x,x
CC(=O)c1ccc(NC(=O)CSC2=Nc3ccccc3N=C(c3ccc(F)cc3)C2)cc1,-37.1%,u,3.8%,-2.4%,14.5µM*,u,u,-0.1%,-6.2%,u
CCc1cccc2c(CCO)c[nH]c12,7.8%,x,x,9.0%,x,x,x,x,x,x
COc1ccc(Cl)cc1NC(=O)CSC1=Nc2ccccc2C2=NC(CCC(=O)NCc3ccc(F)cc3)C(=O)N12 (stereo not drawn),-21.4%,-22.8%,2.4%,-4.4%,u,x,x,x,x,x
CC1(C)CCC[C@@]2(C)[C@@H]1CC[C@@]1(C)OC(=O)C[C@H]21,-5.6%,x,x,-9.5%,x,x,x,x,x,x
